# Data as given in the supplement of paper PMC3334620.
# Over roughly 33,000 sequences, “E-score (-0.5 to 0.5)” has its median near -0.01; the highest 2% begin near 0.26. For the sample, the highest values were picked, then their nearest neighbours and some sequences at random.
# Molecular target: Ste12 (UniProt P13574)
# Test: PBM E-score (8-mer binding enrichment) (E-score (-0.5 to 0.5)); higher = stronger / more preferred TF binding
# Settings: protein concentration: 200 nM; construct: GST-DNA-binding domain
# Description: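 Universal 'all 10-mer' protein binding microarrays (Agilent AMADID 015681) probed with GST-tagged S. cerevisiae TFs (full-length or DBD) made by in vitro transcription/translation (PURExpress), about 100-200 nM. Bound TF was detected with fluorescent anti-GST. Each ungapped 8-mer (which stands for itself and its reverse complement) is scored by the PBM enrichment score (E-score), a modified Wilcoxon-Mann-Whitney statistic from -0.5 to +0.5, computed with the Universal PBM Analysis Suite. Scale: above 0.35 generally sequence-specific binding.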
# Sequence of UniProt P13574 (P13574 whole entry): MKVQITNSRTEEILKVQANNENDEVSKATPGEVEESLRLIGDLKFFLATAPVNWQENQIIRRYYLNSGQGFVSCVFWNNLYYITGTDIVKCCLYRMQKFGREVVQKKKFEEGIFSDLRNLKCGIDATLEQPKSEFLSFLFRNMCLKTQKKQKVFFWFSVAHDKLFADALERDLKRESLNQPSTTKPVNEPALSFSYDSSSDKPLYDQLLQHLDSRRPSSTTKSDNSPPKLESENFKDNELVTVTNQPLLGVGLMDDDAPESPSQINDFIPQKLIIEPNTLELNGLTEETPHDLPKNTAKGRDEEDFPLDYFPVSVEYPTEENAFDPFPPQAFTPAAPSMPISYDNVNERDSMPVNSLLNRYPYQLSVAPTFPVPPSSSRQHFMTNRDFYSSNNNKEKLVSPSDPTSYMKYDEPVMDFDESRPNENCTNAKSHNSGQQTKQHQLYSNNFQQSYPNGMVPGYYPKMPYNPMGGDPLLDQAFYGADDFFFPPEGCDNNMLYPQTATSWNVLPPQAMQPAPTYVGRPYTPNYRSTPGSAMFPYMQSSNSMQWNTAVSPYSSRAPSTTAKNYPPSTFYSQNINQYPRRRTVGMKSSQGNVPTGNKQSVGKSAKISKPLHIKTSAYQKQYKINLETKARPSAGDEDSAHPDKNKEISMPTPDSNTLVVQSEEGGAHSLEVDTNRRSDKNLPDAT
row,Sequence,PBM E-score
1,CGAAGAAA,0.195
2,AGGGTGGC,-0.0324
3,AGGAGTAA,-0.0677
4,AGATGTGA,0.262
5,CCGGCTAC,0.0776
6,GCTTAAAC,-0.0138
7,AATAAAAC,0.245
8,AATGTTAA,0.102
9,CGTTTCAG,0.482
10,AACGCTAA,-0.0143
11,GAAACGTC,0.303
12,CCTTTCCC,-0.0368
13,AGACATAA,0.101
14,CCGCTAAG,0.109
15,AAAGTTGA,0.111
16,GAGGTAAC,0.0397
17,CATAAAAG,0.0283
18,CGCTGGTA,-0.118
19,ACAATTAA,0.292
20,CTGCGCCC,-0.239
21,GAGGGCCA,0.0172
22,AGAATATA,0.0722
23,TCATACCA,-0.0469
24,CGCCTCTA,-0.0334
25,AGACTGGA,-0.0847

row,Sequence,PBM E-score
1,CAAACTTA,0.276
2,GTTCACCA,-0.0697
3,GCCTCAGC,-0.226
4,AAGAAAAA,0.158
5,AAAATTGA,0.226
6,AGTATAAA,0.228
7,ATAGAGCC,-0.0936
8,TAATTCTA,0.267
9,CATCAGAA,0.0441
10,AACTATGG,-0.0761
11,ACGTTTCC,-0.0394
12,GCATTTTA,0.165
13,AATATATT,0.326
14,ACGTCTAC,-0.118
15,CGTGTGAC,-0.0425
16,ATCCCCTC,0.303
17,AACTGTAT,0.134
18,ACTTCCCT,-0.0919
19,AACCAATA,0.195
20,CTCCAAAA,0.183
21,CAAGTTCG,-0.0514
22,ACTATAAT,0.274
23,CATTAATA,0.251
24,AAACACCG,0.318
25,ATAAAACC,0.294

row,Sequence,PBM E-score
1,CTTTCAAA,0.246
2,AAAGATAG,-0.0536
3,GCCTATCC,-0.214
4,CCAAGAAC,-0.11
5,CCTCCCCC,-0.134
6,GGTTTCAA,0.416
7,ATTTTACA,0.113
8,GTTTTATA,0.399
9,AGAAGACA,-0.132
10,AATTAATA,0.359
11,ACATACAT,0.263
12,CCAAGGGC,-0.139
13,CATAAACC,0.0477
14,TACCGAAA,0.0921
15,AAACATGG,0.206
16,GTGTTTGA,0.301
17,TATTTACA,0.101
18,GTTTTCCA,0.093
19,GACCAGGA,-0.183
20,ATAAAACG,0.37
21,CAAACCGC,0.00675
22,AACAGTAT,0.108
23,AGAGGGAG,-0.106
24,GTGAAACA,0.48
25,ATATCAAG,0.139

row,Sequence,PBM E-score
1,GGTTTCCA,-0.0565
2,CGCGCGGA,0.0633
3,AAAACAGC,0.127
4,ACTAATAT,0.288
5,CGCCAAAA,0.227
6,GTACCTCA,-0.173
7,CGCATGAC,-0.0101
8,CAGCTCCC,-0.254
9,AATAAAAA,0.229
10,TGAAACAA,0.493
11,AACTTTCT,0.128
12,GGCTGCTA,-0.037
13,ATTTATAA,0.267
14,AATGGCCT,-0.00519
15,GCTGGCCA,-0.00597
16,AAAAAAAG,0.294
17,AGCGTTTC,0.294
18,ATTAATAA,0.289
19,AAAAACGA,0.272
20,AAGAGCTC,-0.0902
21,GTCCGGGA,0.0647
22,CGCCCCAG,0.0509
23,ATGTAAAT,0.113
24,GCGTTTCA,0.476
25,CAGTTAAA,-0.00288

row,Sequence,PBM E-score
1,AGCAGGTG,-0.0318
2,AATTTAAT,0.159
3,ACTAAACC,0.0959
4,AAATATTC,0.14
5,ACGGCAAT,0.0277
6,GGGAAAAC,0.116
7,TCAAAAGA,0.202
8,AAGATTGC,-0.0392
9,ATCTGCCC,-0.153
10,CAACATGA,0.0787
11,ATTTGAGA,0.126
12,AGCCTCGC,-0.155
13,ATGCTTAG,-0.205
14,AATTAGGC,0.179
15,CCATGCCC,-0.0778
16,TACAAATA,0.218
17,ATTCGAAA,0.286
18,ATTTAAGG,0.00576
19,GTTTTACA,0.296
20,AGGAAACC,-0.0955
21,ATGCGCAT,0.0672
22,AAAATAAG,0.183
23,CGAAAAAC,0.0959
24,GCACATCA,-0.00042
25,TCCTAAGA,-0.00559

row,Sequence,PBM E-score
1,CAAAGCGA,0.0708
2,TTCTGCAA,0.182
3,ACGCGAGC,-0.151
4,GATATTGC,0.0418
5,GAAATATC,0.0344
6,CCTTTAAA,0.0788
7,ATGTTACG,-0.0262
8,GCTTGGGA,-0.164
9,CATGATAC,0.242
10,ATGGTAGC,-0.0629
11,AAAACGAA,0.237
12,ATACGATC,0.157
13,CAACGATA,0.0594
14,GAGGTAAA,0.334
15,GATGATGC,-0.125
16,CTAACGAA,0.11
17,ATTAATTG,0.237
18,ATTAATAC,0.263
19,CTCTGAAA,0.294
20,ATTTTAAG,0.161
21,GCGTTTCC,0.0828
22,ACTTTTAG,0.101
23,TAAAAAGA,0.248
24,GATTCGAC,0.12
25,AGATACAA,0.135

row,Sequence,PBM E-score
1,GGAACGCC,-0.017
2,CTTCCCTC,-0.0689
3,CGTTTGAA,0.265
4,GTCTCCAA,0.0569
5,ATTTGAAG,0.0968
6,GATCAACA,-0.0858
7,CACCTAAC,0.0515
8,CGTTTCAC,0.453
9,CCACAAGG,-0.107
10,CGGTAGAA,-0.142
11,CTTAGGGA,-0.316
12,AATAATAA,0.308
13,AAACACTT,0.12
14,AAGTTTCG,0.175
15,AGGTAGCC,-0.26
16,ACCCGACA,0.0405
17,AGTCCACA,-0.173
18,CCTTGAAA,0.21
19,GAGAAAAA,0.147
20,ACATTTTG,0.0789
21,ATTTCACG,0.122
22,ATGAAAAA,0.305
23,AGTTCGAC,-0.147
24,AGAACAAA,0.312
25,CAACAGCC,-0.0347
